PubChem BioAssay AID504773 (Broad Institute, 2011)
Measured potencies and affinities stand elsewhere. Activity calls are given as the source filed them.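 The calls were made as follows: active = polarization signal falls with dose and the fitted half-maximal concentration is at or below ten times the sample's top valid dose; inconclusive = flat curve at 30 to 70% inhibition, or poor fit; inactive = signal rises, flat within 30%, or potency beyond limit.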

What follows are molecules tested against Golgi-associated PDZ and coiled-coil motif-containing protein (Homo sapiens) (UniProt Q9HD26) (assay: potency against CAL PDZ-peptide interaction – biochemical, fluorescence polarization, Cerulean-tagged CAL PDZ, cherry-picks, dose response (AID 504773)). Settings: CAL PDZ-peptide binding, 1 h; series mostly up to 50 µM.

outcome, inactive:
Cc1ccc(-c2nc3ccccc3c(=O)o2)cc1
O=C(c1c(Cl)cccc1Cl)N1CCCCCC1
Cn1nc(C(=O)N2CCCc3ccccc32)c2ccccc2c1=O
COc1ccc(CC(=O)NCC2CCCN(Cc3cccc(SC)c3)C2)cc1 (configuration not stated)
O=C(NCc1ccccn1)Nc1ccc(F)c(Cl)c1
CCCC(=O)OCC(=O)Nc1ccccc1C#N
COc1ccc(C(=O)N2CCCc3ccccc32)cc1Br
CCOc1ccccc1N(CC(=O)Nc1cccc2ccccc12)S(C)(=O)=O
COC(=O)C(C(=O)OC)c1ccc(N)cc1
O=C(NCCCn1ccnc1)c1ccccc1F
Cc1ccc2nc3c(nc2c1)-c1ccccc1C3=O
COc1ccccc1C(=O)Nc1ccc2c(c1)CN(C(=O)CSC)CC2
COc1ccc(CN2CN(C3CCCC3)CSC2=S)cc1
Cc1ccc(C(C)NC(=O)Cc2cccs2)c(C)c1 (configuration not stated)
CCc1nc2ccccc2c(C(=O)Oc2cccc3cccnc23)c1C
Cc1cccc(N=Nc2c(O)[nH]c3ccc(F)cc23)c1
COc1ccc(-c2nc3ccccc3o2)cc1OC
Cc1cc(/C=C2\SC(=O)N(C)C2=O)c(C)n1-c1ccc(O)cc1
O=C(NNC(=O)c1ccc(Cl)c(Cl)c1)c1cccnc1
COc1ccc(/C=N/NC(=O)c2cccc(C(F)(F)F)c2)cc1
CCNC(=S)N(CCN(CC)CC)Cc1cc2cc3c(cc2[nH]c1=O)OCCO3
CCOC(=O)c1ccc(N=C2SC(C(=O)NC)CC(=O)N2Cc2ccc(F)cc2)cc1 (configuration not stated)
COc1ccc(N2CCN(C(=O)c3cccc4nc(C)oc34)CC2)cc1
CCCCN1CC(O)=C(c2nc(-c3ccc(Cl)cc3)cs2)C1=N
Cc1ccc(S(=O)(=O)N2CCN(C(=O)N(C)C)CC2)cc1
COc1ccc(CN(C)C(C)C(=O)NC2CCCc3ccccc32)cc1 (configuration not stated)
O=C(CN(Cc1ccccc1)S(=O)(=O)c1ccc(F)cc1)NCCC1=CCCCC1
CCc1ccc(C2CC(=O)N(c3cccc(F)c3)C3=C2C(=O)OC3)cc1 (configuration not stated)
Cc1ccc(C(=O)Nc2ccccc2)cc1S(=O)(=O)N1CCN(C)CC1
O=C(Nc1ccccc1Cl)Nc1cccnc1Cl
O=C1OC2(CCCCC2)OC(=O)C1=CNc1nc2ccccc2s1
Cc1ccc(F)cc1N=Cc1c(O)c2ccccc2oc1=O
COCCCNC(=O)c1cc(S(=O)(=O)N2CCOCC2)ccc1SCc1cccc(OC)c1OC
CSc1ccc(CNCCCSc2ncccn2)cc1
CCc1nnc(NS(=O)(=O)c2ccc(NC(=O)CCC(=O)O)cc2)s1
CCC1C(=O)NCCN1C(=O)CCc1nnc(CCc2ccc(OC)cc2)o1 (configuration not stated)
COCc1cc(C)nc(SCc2ccccc2)c1C#N
